# Cruzain noTriton – inhibitors of Trypanosoma cruzi cruzain without detergent | P25779 | purified cruzain, Z-FR-AMC fluorescence, no detergent | Potency, µM, hits mostly inhibitors | 2.3% of 200,000 active | AID 1476; further: nearly all actives have a fitted effect of over 40% in size
# Target sequence (P25779 123-467 limits assumed): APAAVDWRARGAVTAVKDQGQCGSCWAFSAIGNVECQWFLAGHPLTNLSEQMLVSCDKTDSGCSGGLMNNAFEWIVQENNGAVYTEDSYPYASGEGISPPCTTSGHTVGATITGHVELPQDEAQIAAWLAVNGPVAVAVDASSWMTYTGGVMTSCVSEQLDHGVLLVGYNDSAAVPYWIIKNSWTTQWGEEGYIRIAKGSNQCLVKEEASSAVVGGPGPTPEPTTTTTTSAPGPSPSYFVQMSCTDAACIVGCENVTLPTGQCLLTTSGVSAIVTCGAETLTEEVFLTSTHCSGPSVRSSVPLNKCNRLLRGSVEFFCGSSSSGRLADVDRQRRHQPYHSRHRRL
#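 Purified cruzain at 1.5 nM, pre-incubated 15 min with compound at room temperature in 100 mM sodium acetate pH 5.5, 5 mM DTT, 0.00005% Triton X-100. Reaction started with 2 uM Z-FR-AMC; AMC fluorescence increase over 60 s gives rate.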
# Cruzain inh Det – inhibitors of Trypanosoma cruzi cruzain with detergent. P25779. purified cruzain, Z-FR-AMC fluorescence, 0.01% Triton. Potency, µM, usual class: inhibitors. 0.43% of 200,000 active; further: nearly all actives have a fitted effect of over 40% in size
#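 In this qHTS format, compounds are incubated with 1.5 nM cruzain for 15 min at room temperature before 2 uM Z-FR-AMC is added. Release of AMC is followed at 360/450 nm, and progress is taken as the 60 s fluorescence difference.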
# Hits are given with their value; n = inactive; u = inconclusive; ! = not confirmed by another sample. This is a sample that favours compounds with a hit; in the whole collection about 2.4% have one here. The call rests on the fitted dose curve; in most records, active means well fitted curve in the direction sought with a large enough effect; inconclusive means small, poorly fitted or top-dose-only effect, or another doubt; inactive means no such curve, though single readings can be large; an effect the other way counts as inactive or inconclusive.
SMILES,Cruzain noTriton,Cruzain inh Det
Cc1cccc(C2=NN(c3ccccc3)[C@H](CO)[C@H]2c2ccc(F)cc2)c1,u,n
Cc1nc(N2CCN(Cc3nc4ccccc4[nH]3)CC2)c2oc3ccccc3c2n1,u,n
CC(=O)c1c(C)[nH]c(C(=O)CSc2nnc(-c3ccccc3)n2Cc2ccc3c(c2)OCO3)c1C,n,n
COc1ccccc1N1CCN(CCCNC(=O)c2nnc(Cc3c(F)cccc3Cl)o2)CC1,n,n
C=CCSc1n[nH]c2nc3c(c(=O)n12)C1(CCCC1)Cc1ccccc1-3,10µM,n
CCOc1ccc(CNC(=O)c2cnc(SC)nc2CC)cc1,n,n
CCOC(=O)c1c(C)[nH]c(C)c1S(=O)(=O)NCC(=O)Nc1cccc(SC)c1,n,n
N#CCCS(=O)(=O)c1ccccc1,n,n
Nc1c(-c2cccc([N+](=O)[O-])c2)nc2ccccn12,20µM,n
CCCn1c(=O)c2ccccc2n2c(SCc3nc4ccccc4s3)nnc12,13µM,n
C=CCn1c(SCn2nnc3ccccc3c2=O)nc2scc(-c3cccs3)c2c1=O,7.9µM,n
CCOC(=O)c1c(S(=O)(=O)NCC(=O)N(C)Cc2ccccc2)c(C)n(C)c1C,n,n
COc1ccc(C)cc1NC(=O)CSc1nc(=O)n(Cc2ccccn2)c2c1CCC2,u,n
COc1ccc(C2CC(=O)N3CN(c4ccccc4F)CSC3=C2C#N)cc1OC (configuration not stated),n,n
CCCCOC(=O)c1ccc(NC(=O)/C(C#N)=C/c2ccc(-c3ccccc3)o2)cc1,25.1µM,n
COc1ccc(OCC(=O)Nc2ccc(O)c(-c3nc4ccccc4s3)c2)cc1,n,n
Cc1ccc(C(=O)NCCSc2c(C)[nH]c3ccccc23)cc1[N+](=O)[O-],n,n
CC1(C)Cc2c(C#N)c(N3CCN(C(=O)c4ccccc4Cl)CC3)nc(-c3ccco3)c2CS1,u,11.2µM
O=C(O)CC(NS(=O)(=O)c1ccc(Br)s1)c1ccccc1 (configuration not stated),n,n
C=C(C)CN=C1SC(C(=O)Nc2sc3c(c2C(=O)OC)CCC3)C(N)=C1C(N)=O (configuration not stated),n,n
CC[C@H]1C2=C3C(CC[C@H]4C(OCc5ccc(F)cc5C(F)(F)F)OC[C@](C)([C@@H]34)N(C(=O)OC(C)(C)C)C2)C(COC)C1COC (some centres not stated),n,n
Cc1cccc(C)c1NC(=O)COC(=O)c1c2c(nc3ccccc13)/C(=C\c1ccc3c(c1)OCO3)CCC2,7.94µM,n
O=C(NCCc1cccc(Cl)c1)c1ccc(Cl)c([N+](=O)[O-])c1,n,n
CCC(=O)Nc1nnc(Sc2ccc(N(C)C)cc2)s1,n,n
Cc1c(C2=CCN(S(=O)(=O)c3ccc(Br)cc3)CC2)c2ccccc2n1C,10µM,n
SMILES,Cruzain noTriton,Cruzain inh Det
COc1ccc(/C=C(\C#N)c2nc3ccc(C)cc3[nH]2)cc1Oc1ccc(C(F)(F)F)cc1[N+](=O)[O-],5µM,n
N#C/C(=C\c1ccc(-c2cccc(C(F)(F)F)c2)o1)C(=O)Nn1cnnc1,n,n
CCOC(=O)c1ccc(N2CCN(c3cccc(Cl)c3)CC2)c(NC(=O)Nc2ccc(OC)cc2OC)c1,n,n
Cc1oc2c(c1C(=O)Nc1ccc(Cl)cc1F)C1=NCCN1C=N2,n,n
O=C(Nc1ccccc1)c1ccc(Nc2c([N+](=O)[O-])cc([N+](=O)[O-])c3ccccc23)cc1,10µM,n
CC(C)=CCC/C(C)=C/CC/C(C)=C/CSCC(=O)O,n,n
CCOc1cccc2sc(NC(=O)c3ccc(S(=O)(=O)N4CCCCC4)cc3)nc12,n,n
CCN1CCN(C(=S)Nc2ccc(Cl)cc2Cl)CC1,n,n
Cc1sc2nc(COC(=O)c3ccc(N4CCCC(C)C4)c([N+](=O)[O-])c3)[nH]c(=O)c2c1C (configuration not stated),7.9µM,n
COc1ccc(OC(=O)c2nc(SCc3ccc(C)cc3)ncc2Cl)cc1,20µM,n
O=C(CSc1nnc(-c2ccc(F)cc2)c2ccccc12)Nc1ccccc1,32µM,n
COc1ccccc1Nc1sc(C(=O)c2ccc(F)cc2)c(N)c1S(=O)(=O)c1ccc(C)cc1,7.9µM,n
Cc1cccc(NC(=O)CSc2nc(C3CCCC3)nc3c2c(=O)n(C)c(=O)n3C)c1C,n,n
COc1cc(NS(=O)(=O)c2ccc(NS(=O)(=O)c3ccccc3)cc2)nc(OC)n1,n,n
CCOc1ccc(CCNC(=O)c2cnc3c(-c4ccc(F)cc4)c(C)nn3c2C)cc1,n,n
Cc1ccc(S(=O)(=O)CCC(=O)OCc2ccc(Cl)cc2)cc1,n,n
COc1ccc(-c2cc(C(F)(F)F)nc(SCC(=O)Nc3sc4c(c3C#N)CCC4)n2)cc1,12.6µM,n

# Screening results (PubChem BioAssay)
